# Reference: PubChem BioAssay AID1745849 (National Center for Advancing Translational Sciences (NCATS), 2022)
# Among all 2,100 compounds or so, about 320 (15%) were called active. Not shown: some 52% with an inconclusive outcome. The call rests on the fitted dose curve; in most records, active means well fitted cell-killing curve with a large enough effect; inconclusive means small, poorly fitted or top-dose-only effect, or effect the other way; inactive means flat fitted curve, though single readings scatter. The list shows a part of the results.
# Experiment: Viability Counterscreen for CMV-Luciferase Assay of Inhibitors of ATXN expression; further: nearly all actives have a fitted effect of over 55% in size
# Conditions: HEK-293 CMV-luciferase cells viability, protease fluorescence, 24 h; activity change, negative = cytotoxicity: at the top concentration
# Procedure, shortened: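 Fluorescence from cleaved Gly-Phe-AFC (25 uM final, 30 min, ex 405/em 540 nm) reported viability, and the luciferase signal of the same CMV-reporter HEK-293 wells was read 5 min after SteadyGlo addition. Dosing lasted 24 hr.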
# On the % scale 0 is the no-effect control and ±100 the full control effect; potency means the concentration at half of the fitted maximal effect.
Structure (SMILES),"activity change, negative = cytotoxicity",Potency
COC(=O)c1c(C)oc2ccc(N(C(=O)c3ccncc3)S(=O)(=O)c3ccc(C)cc3C)cc12,-27.7% (inactive),–
CCc1nc2c(OCCOc3ccc(F)cc3)cccn2c1N(C=O)Cc1ccc(OC)cc1,-21.2% [at 57.5 µM] (inactive),–
COc1cccc(/C=N/n2c(N)c(S(=O)(=O)c3cccs3)c3nc4ccccc4nc32)c1OC,–,14.1 µM (active)
C=CCNc1oc(-c2ccc(Cl)cc2)nc1C#N,15.1% [at 57.5 µM] (inactive),–
COc1cc(OC)c(C(=O)C=Cc2ccc(OC)c(OC)c2)c(OC)c1,–,20 µM (active)
Cc1cc(C)cc(NC(=O)CCC(=O)Nc2cc(C)on2)c1,16.8% (inactive),–
Cc1c(CC(=O)NCCCC(=O)O)c(=O)oc2cc3c(cc12)CCC(C)(C)O3,-7.11% [at 57.5 µM] (inactive),–
CCCc1cc(C(=O)Nc2ccc(C(=O)c3ccc(C)cc3)cc2)n(C)n1,-12.3% (inactive),–
O=C(NNC(=O)c1cnccn1)c1ccc(Cl)c(Cl)c1,–,22.4 µM (active)
O=C(N/N=C/c1cc([N+](=O)[O-])ccc1O)c1cccc2cc[nH]c12,–,7.94 µM (active)
COc1cccc(/C=N/NC(=O)c2cc(-c3ccccn3)nc3ccccc23)c1O,–,2.82 µM (active)
CC(C)(C)S(=O)(=O)/C(C#N)=N/Nc1ccc(Cl)cc1,–,25.1 µM (active)
O=C(N/N=C/c1ccccc1O)C1CCCC1,-25.6% [at 57.5 µM] (inactive),–
CN1C2CCC1/C(=C\c1ccccc1)C(=O)/C2=C\c1ccccc1,–,10 µM (active)
CC(=O)Nc1cccc(-c2ccnc3c2CC(C)(C(=O)Nc2ccc(Cl)c(C(F)(F)F)c2)O3)c1 (centres undefined),–,28.2 µM (active)
CC(=O)c1c(C)[nH]c(C(=O)Nc2nc(-c3ccc(-c4ccccc4)cc3)cs2)c1C,–,11.2 µM (active)
O=C(Nc1ccc(N2CCN(C(=O)c3ccco3)CC2)c(Cl)c1)c1c(F)c(F)c(F)c(F)c1F,-27.5% [at 57.5 µM] (inactive),–
O=C(Nc1ccc2c(c1)CCC2)C1CCN(c2c3c(nc4ncnn24)CCC3)CC1,-4.4% [at 57.5 µM] (inactive),–
CCN1CCN(c2cc(C(C)C)nc3c(-c4ccccc4)c(C)nn23)CC1,-25.5% [at 57.5 µM] (inactive),–
CCN(c1ccccc1)S(=O)(=O)c1ccc(C(=O)N(CCCN(C)C)c2nc3c(C)cccc3s2)cc1,–,28.2 µM (active)

Structure (SMILES),"activity change, negative = cytotoxicity",Potency
Cc1cc(C)c2nc(NNC(=O)c3ccc(S(=O)(=O)N4CC(C)CC(C)C4)cc3)sc2c1 (centres undefined),-17.8% [at 57.5 µM] (inactive),–
COc1cc(C(=O)OC(C)C(=O)N2CCc3ccccc3C2)ccc1OCC(=O)N1CCOCC1 (centres undefined),1.48% (inactive),–
Nc1ccn([C@@H]2O[C@H](CO)[C@@H](O)[C@@H]2O)c(=O)n1,-22.1% (inactive),–
Cc1occc1C(=O)N/N=C/c1c(O)ccc2ccccc12,29.1% [at 57.5 µM] (inactive),–
CCCCn1c(/C=N/Nc2nc3ccccc3[nH]2)nc2ccccc21,-17.7% (inactive),–
CC(C)(C)c1ccc(CC(=O)N2CCC2(C)C(=O)Nc2cnc3ccccc3c2)cc1 (centres undefined),-1.12% (inactive),–
CCn1c(C)cc(C(=O)COC(=O)c2ccccc2[N+](=O)[O-])c1C,-4.45% [at 57.5 µM] (inactive),–
Cc1cc(C)n(CCC(=O)N/N=C/c2ccc(O)cc2O)n1,-20.7% (inactive),–
CC1=C(CC[C@@H](C)CO)OC2CC3C4CCC5CC(O)CCC5(C)C4CC(=O)C3(C)C12 (some centres undefined),-24.2% (inactive),–
COc1c(C)cccc1C(=O)Nc1ccc(N2CCN(C(=O)c3ccccc3C)CC2)cc1,–,31.6 µM (active)
CN(C)S(=O)(=O)c1cccc(N2C(=O)CC3(CCCCC3)CC2=O)c1,-2.8% (inactive),–
Cc1ccc(C)n1-c1ccc(C(=O)N2CCC(C(N)=O)CC2)cc1,-20.6% (inactive),–
CC[C@]12c3[nH]c4ccc(Cl)cc4c3CCN1C(=O)[C@@H](CC(=O)NCC13CC4CC(CC(C4)C1)C3)C[C@@H]2C(=O)N1CCN(C(=O)C2CC2)CC1,–,22.4 µM (active)
Cc1sc2nc(CN3CCCC3)nc(N3CCC(C(N)=O)CC3)c2c1C,-6.87% [at 57.5 µM] (inactive),–
O=C(Nc1ccc(F)cc1)c1sccc1SCc1cccc(C(F)(F)F)c1,-14.2% [at 57.5 µM] (inactive),–
COc1ccc(C)cc1Nc1nc(C)nc2sc(C)cc12,-16.3% (inactive),–
O=C1C=Cc2cccc3ccc(O)c1c23,-11.2% (inactive),–
CC(=O)C(C(C)=O)c1c(Cl)c(O)c(O)c2c(C(=O)c3ccccc3)coc12,–,7.08 µM (active)
O=C(Nc1ccc(Cl)cc1)Nc1nc(-c2sccc2Br)cs1,–,10 µM (active)
CCCCC/C=C/C1=CC(=O)C[C@H](c2ccc(OC)c(OC)c2)C1,-15.6% [at 57.5 µM] (inactive),–

Structure (SMILES),"activity change, negative = cytotoxicity",Potency
O=C(CSc1ccc2ccccc2c1)Nc1nc2ccccc2[nH]1,4.28% (inactive),–
O=C(CSc1nc2ncc(Cl)cc2[nH]1)Nc1cccc(F)c1,-17.3% [at 57.5 µM] (inactive),–
CC(O)(c1ccccc1)c1nc(-c2ccncc2)cs1 (centres undefined),19.3% (inactive),–
Nc1nc(NCCCN2CCOCC2)nc(Nc2cccc(Cl)c2)c1[N+](=O)[O-],-19.8% (inactive),–
CCCC(=O)NC(c1ccc(C(C)C)cc1)c1ccc2cccnc2c1O (centres undefined),-20.8% (inactive),–
C/[N+]([O-])=C\c1cccc(OCCN2CCN(c3ncc(C(F)(F)F)cc3Cl)CC2)c1,6.84% (inactive),–
CCN1CCN(C(=S)c2ccc(-c3ccccc3)cc2)CC1,-13.5% [at 57.5 µM] (inactive),–
CCCCC(=O)N(C)c1c(CC)nc2c(OCc3ccc(Cl)cc3Cl)cccn12,-21.3% (inactive),–
Cc1c(C(=O)NCc2ccc(Cl)c(Cl)c2)sc(=O)n1Cc1ccc(S(C)(=O)=O)cc1,-12.2% (inactive),–
CCN(CC)CCNc1ccnc2cc(Cl)ccc12,-21.7% (inactive),–
CCn1c2ccccc2c2cc(/C=N/n3cnnc3)ccc21,-23.3% (inactive),–
Cc1ccccc1SCC(=O)N1CCN(c2ccc(C(F)(F)F)cn2)CC1,-1.97% (inactive),–
Cc1nnc(SCC(N)=O)n1CC1CCCO1 (centres undefined),-21.6% [at 57.5 µM] (inactive),–
O=C(CN1C(=O)c2ccccc2S1(=O)=O)c1ccc(O)c(O)c1,-3.1% (inactive),–
CCc1ccc(OCC(=O)N/N=C(\C)c2ccc(O)cc2O)cc1,-18.9% (inactive),–
COc1ccc2nc(C)cc(SCC(=O)N/N=C/c3ccc(O)cc3O)c2c1,–,7.94 µM (active)
OC1(c2ccc(Br)cc2)CCNCC1,-7.05% (inactive),–
O=[N+]([O-])c1ccc(O)c2ncccc12,–,10 µM (active)
Cc1cc(C)c2nc(NNC(=O)c3cc(-c4cccs4)nc4ccccc34)sc2c1,-23.3% (inactive),–
